Compounds without any hit were thinned out: in the full panel of roughly 83,000, 20% have a hit.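 Negative percent growth values reflect cell death: -40 means 40% of the cells present at the start died, and -100 means all died.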 A number with no mark means an inactive call. The source made the active and inactive calls. Rule for the calls: active = growth percent below 10; inactive = the rest.

This note sets out measurements from PubChem BioAssay (NCI).

Test systems include HCT-15 colon; HT29 colon; SNB-75 CNS; SNB-19 CNS; U251 CNS; PC-3 prostate; SK-MEL-5 melanoma; UACC-62 melanoma; LOX IMVI melanoma; SK-MEL-28 melanoma; SK-MEL-2 melanoma; EKVX NSCLC; SN12C renal; UO-31 renal; TK-10 renal; ACHN renal; CAKI-1 renal; A498 renal; CCRF-CEM leukemia; MOLT-4 leukemia.
Common to all, as to experiment: NCI-60 one-dose screen, 48 h (100 = growth as untreated, 0 = no growth, -100 = all killed)
Holding throughout (conditions): 10 µM unless noted

`COc1ccc(C2NC3=C(CCCC3)C(C#N)(C#N)C2(C#N)C#N)cc1` (stereo not given): the growth with HCT-15 colon is 65.9%; with HT29 colon, 79.9%; in the experiment with SNB-75 CNS, 88.6%; in the experiment on SNB-19 CNS, 88.5%; in the experiment on U251 CNS, 107%; with PC-3 prostate, 104%. Further, the growth with SK-MEL-5 melanoma is 101%; in the experiment with UACC-62 melanoma, 75.4%; in the experiment with LOX IMVI melanoma, 91.8%; with SK-MEL-28 melanoma it was 106%; in the experiment with SK-MEL-2 melanoma, 98.8%; in the experiment with EKVX NSCLC, 88.2%. For the same compound, the growth in the experiment on SN12C renal is 88.7%; with UO-31 renal, 75.7%; in the experiment with TK-10 renal, 79.7%; in the experiment with ACHN renal, 37.1%; in the experiment with CAKI-1 renal, 78%; in the experiment on A498 renal, 111%. Also, the growth with CCRF-CEM leukemia was 7.38% (active); with MOLT-4 leukemia, 9.29% (active).
Take `COC(=O)CC/C(C)=N\Nc1ccc([N+](=O)[O-])cc1`: the growth is 34.8% in the experiment on HCT-15 colon; 46.6% in the experiment with HT29 colon; 91.5% with SNB-75 CNS; 99.4% with SNB-19 CNS; 68.4% in the experiment with U251 CNS; 45.8% in the experiment on PC-3 prostate. The growth was 73.8% in the experiment on SK-MEL-5 melanoma; 26.6% with UACC-62 melanoma; 16.2% in the experiment on LOX IMVI melanoma; 96% in the experiment with SK-MEL-28 melanoma; 57.3% with SK-MEL-2 melanoma; 59.2% in the experiment with EKVX NSCLC. Moreover, the growth with SN12C renal was 81.9%; with UO-31 renal it was 35.5%; with TK-10 renal, 63.3%; in the experiment with ACHN renal, 36.2%; with CAKI-1 renal, 41.4%; with A498 renal, 77.3%. For the same compound, the growth was 35% in the experiment on CCRF-CEM leukemia and 34% in the experiment on MOLT-4 leukemia.
As for `O=C1NC(Cc2c[nH]c3ccccc23)C(=O)N1Cc1ccc(Cl)cc1` (stereo not given), the growth was 99.6% with HCT-15 colon; 105% in the experiment with HT29 colon; 90.1% with SNB-75 CNS; 103% in the experiment on SNB-19 CNS; 94.1% in the experiment with U251 CNS; 90.5% in the experiment with PC-3 prostate. Moreover, the growth is 95% in the experiment on SK-MEL-5 melanoma; 86.1% in the experiment with UACC-62 melanoma; 89.1% with LOX IMVI melanoma; 109% in the experiment on SK-MEL-28 melanoma; 66.3% in the experiment with SK-MEL-2 melanoma; 103% in the experiment on EKVX NSCLC. Also, the growth with SN12C renal was 99.7%; in the experiment with UO-31 renal, 76%; in the experiment with TK-10 renal it was 135%; in the experiment on ACHN renal, 95%; with CAKI-1 renal, 86.9%; in the experiment on A498 renal, 78.9%. Further, the values for the growth with CCRF-CEM leukemia and in the experiment on MOLT-4 leukemia were 70.1% and 85.4%, respectively.
With `CCC(c1ccc(OC)cc1)C(CC)c1ccc(O)c(CN2CCCC2)c1` (stereo not given), the growth is 1.62% (active) with HCT-15 colon; 4.26% (active) with HT29 colon; 71.5% in the experiment on SNB-75 CNS; 40.6% with SNB-19 CNS; 7.11% (active) in the experiment on U251 CNS; 24.4% with PC-3 prostate. For the same compound, the growth is -91.8% (active) in the experiment with SK-MEL-5 melanoma; -74.1% (active) with UACC-62 melanoma; -79.1% (active) in the experiment on LOX IMVI melanoma; -50.9% (active) with SK-MEL-28 melanoma; -37.6% (active) in the experiment on SK-MEL-2 melanoma; 11.3% in the experiment with EKVX NSCLC. The growth in the experiment with SN12C renal was 23.3%; in the experiment with UO-31 renal it was 15%; in the experiment with TK-10 renal, 54.5%; with ACHN renal, 39.3%; with CAKI-1 renal it was 32.6%; with A498 renal it was -5.74% (active). The growth in the experiment on CCRF-CEM leukemia was 19.7%; in the experiment on MOLT-4 leukemia, 1.69% (active).
`Cc1cc2c(C(C)C)c(O)c(O)c(C=NCCCCC(=O)O)c2c(O)c1-c1c(C)cc2c(C(C)C)c(O)c(O)c(C=NCCCCC(=O)O)c2c1O`: the growth in the experiment on HCT-15 colon is 34.7%; with HT29 colon it was 46.6%; in the experiment with SNB-75 CNS, 62.1%; in the experiment on SNB-19 CNS, 30.9%; in the experiment on U251 CNS, 24%; in the experiment with PC-3 prostate it was 29.2%. In addition, the growth was 49.4% with SK-MEL-5 melanoma; 59.2% in the experiment on UACC-62 melanoma; 43.4% with LOX IMVI melanoma; 64.2% in the experiment on SK-MEL-28 melanoma; 43.6% with SK-MEL-2 melanoma; 38.4% in the experiment with EKVX NSCLC. Also, the growth in the experiment on SN12C renal is 49.2%; with UO-31 renal, 74.2%; in the experiment with TK-10 renal, 49%; in the experiment with ACHN renal, 62%; with CAKI-1 renal, 73.1%; with A498 renal it was 56.3%. The growth was 29.8% with CCRF-CEM leukemia and 34.9% with MOLT-4 leukemia.
Consider `O=C1CCCCN1CCCCC#Cc1ccccc1C#Cc1ccccn1`, for which the growth is 94.7% in the experiment with HCT-15 colon; 88.6% with HT29 colon; 91.9% in the experiment on SNB-75 CNS; 108% in the experiment with SNB-19 CNS; 88.9% in the experiment on U251 CNS; 95.1% with PC-3 prostate. The growth was 98.2% in the experiment on SK-MEL-5 melanoma; 83.9% with UACC-62 melanoma; 96.8% in the experiment on LOX IMVI melanoma; 110% in the experiment on SK-MEL-28 melanoma; 64.5% in the experiment on SK-MEL-2 melanoma; 106% in the experiment with EKVX NSCLC. Also, the growth with SN12C renal is 106%; in the experiment on UO-31 renal, 42.2%; with TK-10 renal, 136%; in the experiment on ACHN renal it was 86.4%; in the experiment with CAKI-1 renal, 121%; in the experiment on A498 renal it was 114%. The growth in the experiment on CCRF-CEM leukemia is 74%; in the experiment with MOLT-4 leukemia, 94.9%.
For the compound `COc1cc(C2C3=C(COC3=O)Nc3c2ccc2c3CCCC2)cc2c1OCO2` (stereo not given), the growth is 11.2% in the experiment with HCT-15 colon; -3.84% (active) in the experiment on HT29 colon; 34.3% in the experiment with SNB-75 CNS; 36.1% with SNB-19 CNS; 23.1% in the experiment with U251 CNS; 31.7% with PC-3 prostate. Also, the growth is -18.8% (active) in the experiment with SK-MEL-5 melanoma; 36.4% with UACC-62 melanoma; 27.7% in the experiment on LOX IMVI melanoma; 70.1% in the experiment with SK-MEL-28 melanoma; 18.6% with SK-MEL-2 melanoma; 47.9% with EKVX NSCLC. Also, the growth in the experiment with SN12C renal was 28%; with UO-31 renal, 47.7%; in the experiment on TK-10 renal, 65.9%; with ACHN renal, 29.2%; in the experiment with CAKI-1 renal, 33.2%; in the experiment on A498 renal it was 8.51% (active). Besides, the values for the growth in the experiment with CCRF-CEM leukemia and with MOLT-4 leukemia were 14.6% and 18.3%, respectively.
